Experimental data taken from PubChem BioAssay (NCATS).
Results filed as inconclusive are left out. Some of the results follow. Active and inactive are the calls of the source. The call rests on the fitted dose curve; in most records, active means well fitted curve in the direction sought with a large enough effect; inconclusive means small, poorly fitted or top-dose-only effect, or another doubt; inactive means no such curve, though single readings can be large; an effect the other way counts as inactive or inconclusive.

Columns and labels:
[1] = target: RecQ-like DNA helicase BLM (Homo sapiens) (UniProt P54132); assay: qHTS Validation Assay for Inhibitors of Bloom's syndrome helicase (BLM) (AID 2364); further: potency means the concentration at half of the fitted maximal effect
Sequence of RecQ-like DNA helicase BLM (Homo sapiens) (P54132 whole entry, looked up): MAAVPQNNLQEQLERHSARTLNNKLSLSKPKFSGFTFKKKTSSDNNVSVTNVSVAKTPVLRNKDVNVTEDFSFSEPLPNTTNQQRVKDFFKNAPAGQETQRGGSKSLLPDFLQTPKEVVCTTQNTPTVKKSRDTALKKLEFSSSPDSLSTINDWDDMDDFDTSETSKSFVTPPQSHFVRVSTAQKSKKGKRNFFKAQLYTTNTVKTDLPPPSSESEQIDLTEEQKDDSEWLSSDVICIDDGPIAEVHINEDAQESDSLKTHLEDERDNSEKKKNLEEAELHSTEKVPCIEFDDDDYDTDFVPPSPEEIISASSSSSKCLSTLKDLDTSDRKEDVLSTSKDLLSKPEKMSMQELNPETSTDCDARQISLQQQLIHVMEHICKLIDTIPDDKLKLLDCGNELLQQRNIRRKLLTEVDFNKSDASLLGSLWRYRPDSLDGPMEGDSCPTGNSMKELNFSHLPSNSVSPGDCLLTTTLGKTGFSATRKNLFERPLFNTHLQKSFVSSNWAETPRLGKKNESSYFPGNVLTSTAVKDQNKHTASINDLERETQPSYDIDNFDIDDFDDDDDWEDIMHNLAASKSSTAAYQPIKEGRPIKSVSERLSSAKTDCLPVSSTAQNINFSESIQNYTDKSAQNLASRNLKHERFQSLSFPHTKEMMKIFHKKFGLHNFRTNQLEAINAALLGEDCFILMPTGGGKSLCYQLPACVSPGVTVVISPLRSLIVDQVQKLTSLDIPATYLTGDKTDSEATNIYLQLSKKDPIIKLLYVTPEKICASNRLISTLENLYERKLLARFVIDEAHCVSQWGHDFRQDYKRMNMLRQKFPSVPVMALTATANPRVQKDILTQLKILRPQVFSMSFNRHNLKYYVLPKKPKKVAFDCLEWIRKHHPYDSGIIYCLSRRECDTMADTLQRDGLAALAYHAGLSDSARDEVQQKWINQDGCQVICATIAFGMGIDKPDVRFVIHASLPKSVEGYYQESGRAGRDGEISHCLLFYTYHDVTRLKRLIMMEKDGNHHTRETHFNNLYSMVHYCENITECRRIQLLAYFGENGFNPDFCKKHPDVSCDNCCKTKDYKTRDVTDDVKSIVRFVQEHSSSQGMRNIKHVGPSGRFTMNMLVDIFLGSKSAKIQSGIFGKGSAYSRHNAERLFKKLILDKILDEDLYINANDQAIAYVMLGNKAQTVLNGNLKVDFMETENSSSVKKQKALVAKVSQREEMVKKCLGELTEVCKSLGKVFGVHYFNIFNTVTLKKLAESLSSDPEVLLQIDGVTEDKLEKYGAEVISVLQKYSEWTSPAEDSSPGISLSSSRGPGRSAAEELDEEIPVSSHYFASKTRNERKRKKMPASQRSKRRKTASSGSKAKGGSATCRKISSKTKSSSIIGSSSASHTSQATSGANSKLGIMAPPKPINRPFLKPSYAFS
In short: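 Forked 20-bp duplex substrate (200 nM, TAMRA/BHQ-2) plus 2 mM ATP added after 15 min compound preincubation with 50 nM enzyme, pH 8.0, poly(dI-dC) 2.5 ug/ml. Strand separation followed by fluorescence (525/598 nm) over 2 h, normalized to enzyme-free and DMSO controls.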

[2] = Cytometric Cell-Based qHTS for Inhibitors of the mTORC1 Signaling Pathway in MEF (Tsc2-/-, p53-/-) Cells (AID 2660);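 further: Tsc2 and p53 null MEFs carrying empty vector with compound for 24 h; percent of cells above a phospho-rpS6 to PI ratio cutoff in each well; series mostly up to about 38 µM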
In short: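 Immunofluorescence qHTS of rpS6 Ser235/236 phosphorylation: MEFs (Tsc2-/-, p53-/-) treated 24 h, 37 C, in DMEM + 10% FBS. Alexa-488 signal normalized to PI count, referenced to rapamycin (7.5 nM) and DMSO; PI cell number recorded for viability.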

[3] = High Content Imaging Cell-Based qHTS for Inhibitors of the mTORC1 Signaling Pathway in MEF (Tsc2-/-, p53-/-) Cells (AID 2666);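 further: percent of cells scored positive for phospho-rpS6 Ser235/236 immunostaining by imaging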
In short: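 Tsc2-/-, p53-/- MEFs (empty-vector stable) grown in DMEM + 10% FBS were exposed to compounds for 24 hrs at 37 degree Celsius, fixed, and stained with Alexa-488 anti-phospho-rpS6 Ser235/236 plus Hoechst. Imaging gave the percentage of positive cells per well.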

[4] = High Content Imaging Cell-Based qHTS for Inhibitors of the mTORC1 Signaling Pathway in MEF Cells (AID 2667); further: potency means the concentration at half of the fitted maximal effect
In short: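 Tsc2-/-, p53-/- MEFs stably re-expressing WT Tsc2, grown in DMEM + 10% FBS, were treated with compounds for 24 hrs at 37 degree Celsius, fixed, and stained with Alexa-488 phospho-rpS6 Ser235/236 antibody plus Hoechst; results given as % positive cells.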

[5] = Validation screen for small molecules that induce DNA re-replication in MCF 10A normal breast cells (AID 463097); further: nearly all actives have a fitted effect of over 60% in size; further: potency means the concentration at half of the fitted maximal effect
In short: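 Read-out is Hoechst total nuclear intensity by fluorescence scanning imager, flagging increased high-DNA-content nuclei. Compounds were incubated with MCF 10A cells for 48 hr (37 C, 5% CO2) before 40 min staining.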

[6] = target: ATP-dependent DNA helicase Q1 (Homo sapiens) (UniProt P46063); assay: qHTS Validation Assay for Inhibitors of RecQ-Like Dna Helicase 1 (RECQ1) (AID 2353)
Sequence of ATP-dependent DNA helicase Q1 (Homo sapiens) (P46063 whole entry, looked up): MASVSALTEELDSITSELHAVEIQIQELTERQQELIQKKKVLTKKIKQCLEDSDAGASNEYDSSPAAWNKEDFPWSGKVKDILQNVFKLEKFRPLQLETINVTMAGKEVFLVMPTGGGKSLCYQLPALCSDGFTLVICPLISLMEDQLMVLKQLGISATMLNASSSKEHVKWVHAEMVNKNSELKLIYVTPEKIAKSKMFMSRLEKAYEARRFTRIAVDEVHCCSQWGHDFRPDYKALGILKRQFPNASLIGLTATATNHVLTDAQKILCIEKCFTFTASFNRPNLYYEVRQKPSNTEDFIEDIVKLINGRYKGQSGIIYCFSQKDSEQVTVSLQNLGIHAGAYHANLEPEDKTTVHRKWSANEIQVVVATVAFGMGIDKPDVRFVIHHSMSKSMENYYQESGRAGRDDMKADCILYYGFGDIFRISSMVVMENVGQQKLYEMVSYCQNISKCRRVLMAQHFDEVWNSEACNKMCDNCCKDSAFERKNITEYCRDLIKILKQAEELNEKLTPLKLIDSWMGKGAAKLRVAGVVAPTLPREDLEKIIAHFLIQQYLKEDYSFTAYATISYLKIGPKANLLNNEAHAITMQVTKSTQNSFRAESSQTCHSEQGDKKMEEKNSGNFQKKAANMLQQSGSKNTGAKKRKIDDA
In short: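 RECQ1T1 50 nM; forked duplex (20 bp + 30-nt ss tails) 200 nM, ATP 2 mM final; pH 8.0, 2 mM MgCl2, 2.5 ug/ml poly(dI-dC); 15 min compound preincubation; discontinuous kinetic read over 2 h at RT.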

[7] = Cytometry Cell-Based qHTS for Inhibitors of the mTORC1 Signaling Pathway in MEF cells (AID 2668); further: potency means the concentration at half of the fitted maximal effect
In short: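 Phospho-rpS6 (Ser235/236) immunofluorescence over PI signal, scored as % positive cells using thresholds from 7.5 nM rapamycin and DMSO wells, after 24 h compound exposure of WT-Tsc2-rescued Tsc2-/-, p53-/- MEFs. PI cell count recorded for viability.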

[8] = target: Endonuclease 4 (Escherichia coli (strain K12)) (UniProt P0A6C1); assay: Counterscreen for APE1 Inhibitors: qHTS Assay for Inhibitors of Endonuclease IV (AID 2565); further: potency means the concentration at half of the fitted maximal effect
In short: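 The reaction buffer contained 50 mM Tris-HCl pH 7.5, 50 mM NaCl, 2 mM MgCl2, 1 mM DTT and 0.01% Tween-20. Incision of a 50 nM fluorophore/quencher THF substrate by 2 nM enzyme was measured kinetically.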

[9] = target: DNA repair nuclease/redox regulator APEX1 (Homo sapiens) (UniProt P27695); assay: Confirmation qHTS Assay for Inhibitors of the Human Apurinic/apyrimidinic Endonuclease 1 (APE1) (AID 2572); further: potency means the concentration at half of the fitted maximal effect; nearly all actives have a fitted effect of over 30% in size
Sequence of DNA repair nuclease/redox regulator APEX1 (Homo sapiens) (P27695 whole entry, looked up): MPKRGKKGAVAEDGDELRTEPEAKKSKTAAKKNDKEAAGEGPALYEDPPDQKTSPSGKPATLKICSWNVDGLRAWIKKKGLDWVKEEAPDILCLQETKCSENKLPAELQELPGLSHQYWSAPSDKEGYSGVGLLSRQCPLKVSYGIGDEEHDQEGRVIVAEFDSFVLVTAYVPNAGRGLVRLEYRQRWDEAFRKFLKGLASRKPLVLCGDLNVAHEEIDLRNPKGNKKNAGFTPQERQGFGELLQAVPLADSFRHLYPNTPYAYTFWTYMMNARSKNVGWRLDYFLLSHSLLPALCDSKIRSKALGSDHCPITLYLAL
In short: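 Inhibition is measured on a short double-stranded THF-site oligo, 50 nM final, whose incision relieves BHQ-2 quenching of TAMRA. After 15 min enzyme–compound preincubation at RT, three reads a minute apart are taken.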

Measured: Potency

COc1ccccc1CNCCCCCCNCCCCCCCCNCCCCCCNCc1ccccc1OC
inactive: [2] | [3] | [4] | [5]
active: [1] 17.8 µM

Oc1ccc(C2CNCc3sccc32)cc1O (stereo not drawn)
inactive: [6] | [2] | [3] | [4] | [7] | [5]

CNCC[C@H](Oc1ccc(C(F)(F)F)cc1)c1ccccc1
inactive: [6] | [3]

Oc1cc2c(cc1O)CN(C(=S)NCCc1ccc(Cl)cc1)CCC2
active: [5] 3.55 µM
inactive: [6] | [2] | [3] | [4] | [7]

O=C1C(SCCO)=C(SCCO)C(=O)c2ccccc21
active: [1] 28.2 µM | [4] 3.69 µM | [5] 3.98 µM
inactive: [2] | [3]

O=C(CCCCCN1CCN(c2ccccc2-c2ccccc2)CC1)NC1CCCc2ccccc21 (stereo not drawn)
inactive: [2] | [3]

O=P(O)(O)C(Cl)(Cl)P(=O)(O)O
inactive: [2] | [3] | [4]

COc1ccccc1N1CCN(CCN(C(=O)c2ccc(I)cc2)c2ccccn2)CC1
inactive: [2] | [3]

COc1cccc(C(=O)NCCN2CCN(c3ccc(Cl)cc3)CC2)c1
inactive: [1] | [2] | [3] | [4] | [7] | [5]

N[C@@H](CC(=O)O)C(=O)O
inactive: [6] | [2] | [3] | [4] | [7] | [5]

C[C@@H](CN1CCC(Cc2ccccc2)CC1)[C@@H](O)c1ccc(O)cc1
inactive: [1] | [2] | [3] | [4]

CC(COc1ccc(/C=C/c2ccccc2)cc1)[N+](C)(C)C (stereo not drawn)
inactive: [1] | [2] | [3]

Fc1ccc(C(OCCCc2cnc[nH]2)c2ccc(F)cc2)cc1
inactive: [6] | [2] | [3] | [4] | [7] | [5]

CC(=O)SCC[N+](C)(C)C
inactive: [6] | [2] | [3] | [4] | [7] | [5]

N#C/C(=C\c1ccc(O)c(O)c1)C(=O)NCc1ccccc1
inactive: [6] | [2] | [3] | [4]
active: [5] 8.91 µM

O=C(O)c1cc([N+](=O)[O-])ccc1NCCCc1ccccc1
inactive: [6] | [2] | [3] | [4] | [7] | [5]

c1cnc2c(c1)ccc1cccnc12
active: [4] 0.0465 µM | [7] 4.65 µM
inactive: [1] | [2] | [3]

CC(C)(C=O)Cc1cc(C(C)(C)C)c(O)c(C(C)(C)C)c1
inactive: [6] | [2] | [3] | [4] | [7] | [5]

Cc1cc2c(cc1Cl)N(C(=O)Nc1ccc(Oc3cccnc3C)nc1)CC2
inactive: [2] | [3]

NC(=O)C(=O)O
inactive: [6] | [2] | [3] | [4] | [7] | [5]

CC1(C)CCC=[N+]1[O-]
inactive: [6] | [2] | [3] | [4] | [5]

CCCCCCCCCCCCCCCCCCNC(=O)OCC(COP(=O)([O-])OCC[n+]1ccsc1)OC (stereo not drawn)
inactive: [6] | [4]

NCCSSCCN
inactive: [1] | [2] | [3] | [4] | [5]

Cn1cc(C2=C(c3ccc(Cl)cc3Cl)C(=O)NC2=O)c2ccccc21
inactive: [1] | [2] | [3] | [4]

CCCCCCCCCCCCCCCCCC(=O)NCC(COP(=O)([O-])OCC[N+](C)(C)C)OCC (stereo not drawn)
active: [5] 1.12 µM
inactive: [6] | [2] | [3] | [4]

COc1cccc(OC)c1OCCNCC1COc2ccccc2O1 (stereo not drawn)
inactive: [1] | [2] | [3] | [4] | [5]

O=S(=O)(c1cccc2c(I)cccc12)N1CCCNCC1
inactive: [1] | [2] | [3]

N.N.O=C(O)C1(C(=O)O)CCC1.[Pt]
inactive: [6] | [5]

C[N+](C)(CCCCCC[N+](C)(C)CCCN1C(=O)c2cccc3cccc(c23)C1=O)CCCN1C(=O)c2cccc3cccc(c23)C1=O
active: [8] 3.55 µM | [9] 4.47 µM
inactive: [1] | [2] | [3] | [4] | [7] | [5]

O=C(Nc1ccccc1)c1cc([N+](=O)[O-])ccc1Cl
inactive: [1] | [2] | [3] | [4] | [5]

O=C(O)c1cc(=O)c2c(Cl)cc(Cl)cc2[nH]1
inactive: [6] | [2] | [3] | [4] | [7] | [5]

O=C(Nc1cccc(C(=O)Nc2ccc(S(=O)(=O)O)c3cc(S(=O)(=O)O)cc(S(=O)(=O)O)c23)c1)Nc1cccc(C(=O)Nc2ccc(S(=O)(=O)O)c3cc(S(=O)(=O)O)cc(S(=O)(=O)O)c23)c1
inactive: [1] | [2] | [3] | [4] | [7] | [5]
